Reference: PubChem BioAssay (NCI)
The panel holds about 79,000 compounds, 15% with a hit somewhere; the sample as a whole holds those more often. The source made the active and inactive calls. No stated cut-off is given here; in the data, active means growth inhibition above about 70%; inactive means the rest.

Legend:
[1] = NCI Yeast Anticancer Drug Screen. Data for the mec2-1 strain (AID 157); details: S. cerevisiae mec2-1 strain, stronger effect = higher value
Procedure, shortened: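 Test agents were screened against the mec2-1 yeast strain, with defined DNA repair or cell cycle alteration. Growth was scored as inhibition against vehicle-only controls.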

[2] = NCI Yeast Anticancer Drug Screen. Data for the rad14 strain (AID 159);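 further: 0% = growth of vehicle-treated control cultures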; details: S. cerevisiae rad14 strain growth inhibition, stronger effect = higher value
Procedure, shortened: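 Compound-treated yeast with a defined DNA-repair lesion; growth inhibition normalised to vehicle-treated cultures.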

[3] = NCI Yeast Anticancer Drug Screen. Data for the sgs1 mgt1 strain (AID 161);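 further: 0% = growth of cultures given vehicle only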; details: S. cerevisiae sgs1 mgt1 strain, stronger effect = higher value
Procedure, shortened: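 Genetically altered yeast, compound exposure, growth inhibition relative to vehicle.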

[4] = NCI Yeast Anticancer Drug Screen. Data for the CLN2oe strain (AID 163);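 further: 0% = growth of vehicle-only control cultures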; details: S. cerevisiae CLN2oe strain, stronger effect = higher value
Procedure, shortened: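 Here, growth inhibition in a cell-cycle-altered yeast strain after compound exposure was quantified against vehicle control growth.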

[5] = NCI Yeast Anticancer Drug Screen. Data for the cln2 rad14 strain (AID 165);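 further: 0% = growth equal to vehicle treated cultures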; details: S. cerevisiae cln2 rad14 strain, stronger effect = higher value
Procedure, shortened: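 Growth of compound-exposed yeast (cln2 rad14 genotype) measured and expressed as inhibition relative to vehicle.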

[6] = NCI Yeast Anticancer Drug Screen. Data for the bub3 strain (AID 167); details: S. cerevisiae bub3 mutant strain, stronger effect = higher value
Procedure, shortened: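 Growth of a checkpoint-deficient yeast mutant is measured after compound exposure. Values represent inhibition relative to vehicle.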

[7] = NCI Yeast Anticancer Drug Screen. Data for the wt2 strain (AID 169);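 further: 0% = growth of vehicle-treated yeast cultures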; details: S. cerevisiae wt2 strain growth inhibition, stronger effect = higher value
Procedure, shortened: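 Genetically defined yeast strains from a DNA-repair/cell-cycle panel were used. Compound-exposed yeast growth was measured, and the inhibition was calculated relative to vehicle treatment.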

[8] = NCI Yeast Anticancer Drug Screen. Data for the mlh1 strain (AID 171);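 further: 0% = growth of vehicle-treated control cultures of the same strain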; details: S. cerevisiae mlh1 strain growth inhibition, stronger effect = higher value
Procedure, shortened: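 Here the genetically defined yeast mutant is grown with each compound, and the extent to which its growth falls below that of vehicle-exposed cells is reported.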

[9] = NCI Yeast Anticancer Drug Screen. Data for the sgs1 strain (AID 173);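 further: 0% = growth of vehicle-only control cultures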; details: S. cerevisiae sgs1 mutant, stronger effect = higher value
Procedure, shortened: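 Relative growth inhibition, referenced to vehicle, was determined in a yeast strain with a defined alteration affecting DNA damage repair or cell cycle control after compound exposure.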

[10] = NCI Yeast Anticancer Drug Screen. Data for the rad18 strain (AID 177); details: S. cerevisiae rad18 mutant growth inhibition, stronger effect = higher value
Procedure, shortened: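 Screen uses a yeast strain with a defined lesion in DNA damage repair; compound effect is read as loss of growth compared to untreated vehicle cultures.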

[11] = NCI Yeast Anticancer Drug Screen. Data for the rad52 strain (AID 147);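 further: 0% = growth of vehicle-treated control cultures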; details: S. cerevisiae rad52 mutant growth inhibition, stronger effect = higher value
Procedure, shortened: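 Measured: yeast growth inhibition. System: strain with a defined DNA damage repair alteration. Reference: vehicle-treated control cultures.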

[12] = NCI Yeast Anticancer Drug Screen. Data for the rad50EPP+ strain (AID 151);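 further: 0% = growth of vehicle-treated control cultures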; details: S. cerevisiae rad50 mutant strain, stronger effect = higher value
Procedure, shortened: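 One strain with a rad50 alteration (rad50EPP+) was compound-treated, its growth then compared to that of vehicle controls.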

[13] = NCI Yeast Anticancer Drug Screen. Data for the mgt1 strain (AID 153); details: S. cerevisiae mgt1 mutant growth inhibition, stronger effect = higher value
Procedure, shortened: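 After exposure of the mgt1 yeast mutant to compound, growth was measured and reported as inhibition compared with vehicle controls.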

[14] = NCI Yeast Anticancer Drug Screen. Data for the rad50 strain (AID 155);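 further: 0% = growth of vehicle-only cultures of the same strain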; details: S. cerevisiae rad50 strain growth inhibition, stronger effect = higher value
Procedure, shortened: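 Compounds were tested on a yeast strain with an engineered DNA damage repair alteration; the reported value is growth inhibition normalised to vehicle treatment.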

[15] = NCI Yeast Anticancer Drug Screen. Data for the mlh1 rad18 strain (AID 175); details: S. cerevisiae mlh1 rad18 strain growth inhibition, stronger effect = higher value
Procedure, shortened: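 In this whole-cell yeast screen, a strain with altered DNA damage repair is challenged with compound, and its growth is measured against matched vehicle-treated controls.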

[16] = at 5.0 µM (retest, dose inferred, filed as 0.5)
[17] = at 50.0 µM (retest, dose inferred, filed as 5.0)

Measured: growth inhibition

CCOC(=O)c1cc(-c2ccc(Cl)cc2)c([N+](=O)[O-])n1C
active: [1]; at 100.0 µM 96% | [2]; at 33.0 µM 76% | [2]; at 100.0 µM 95% | [3]; at 50.0 µM 91.7% | [4]; at 100.0 µM 96% | [5]; [17] 95% | [5]; at 50.0 µM 89% | [6]; at 33.0 µM 74% | [6]; [17] 97% | [6]; at 50.0 µM 85.3% | [6]; at 100.0 µM 95% | [7]; at 33.0 µM 70% | [7]; at 100.0 µM 97% | [8]; at 33.0 µM 94% | [8]; at 100.0 µM 96% | [9]; at 33.0 µM 97% | [9]; at 100.0 µM 98% | [10]; at 11.0 µM 71% | [10]; at 33.0 µM 95% | [10]; at 100.0 µM 96%
inactive: [2]; at 1.2 µM -8% | [2]; at 3.7 µM -4% | [2]; at 11.0 µM 11% | [3]; [16] 10% | [3]; [17] 50% | [4]; at 1.2 µM 10% | [4]; at 3.7 µM -3% | [4]; at 11.0 µM 7% | [4]; at 33.0 µM 60% | [5]; [16] 15% | [6]; at 1.2 µM -6% | [6]; at 3.7 µM -29% | [6]; [16] -22% | [6]; at 11.0 µM -9% | [7]; at 1.2 µM 6% | [7]; at 3.7 µM 13% | [7]; at 11.0 µM 13% | [8]; at 1.2 µM 28% | [8]; at 3.7 µM 36% | [8]; at 11.0 µM 56% | [9]; at 1.2 µM 27% | [9]; at 3.7 µM 29% | [9]; at 11.0 µM 58% | [10]; at 1.2 µM 3% | [10]; at 3.7 µM 37%

Fc1ccc(NC(=S)SCc2ccc(Cl)c(Cl)c2)cc1F
inactive: [11]; at 1.2 µM -6% | [11]; at 3.7 µM -8% | [11]; at 11.0 µM 17% | [12]; at 1.2 µM -2% | [12]; at 3.7 µM 25% | [12]; at 11.0 µM 60% | [13]; at 1.2 µM -3% | [13]; at 3.7 µM -4% | [13]; at 11.0 µM 0% | [14]; at 1.2 µM -15% | [14]; at 3.7 µM -9% | [14]; [16] 66% | [14]; at 11.0 µM 45% | [14]; at 33.0 µM -12% | [1]; at 1.2 µM -4% | [1]; at 3.7 µM -4% | [1]; [16] 18% | [1]; at 11.0 µM -4% | [1]; at 33.0 µM 60% | [2]; at 1.2 µM 3% | [2]; at 3.7 µM 5% | [2]; at 11.0 µM 24% | [3]; [16] 25% | [4]; at 1.2 µM -7% | [4]; at 3.7 µM -10% | [4]; at 11.0 µM -11% | [5]; [16] -2% | [6]; at 1.2 µM -2% | [6]; at 3.7 µM -4% | [6]; [16] 1% | [6]; at 11.0 µM 21% | [7]; at 1.2 µM 10% | [7]; at 3.7 µM 13% | [7]; at 11.0 µM 64% | [8]; at 1.2 µM -13% | [8]; at 3.7 µM -7% | [8]; at 11.0 µM 27% | [9]; at 1.2 µM -5% | [9]; at 3.7 µM -1% | [9]; at 11.0 µM 44% | [15]; [16] 33% | [10]; at 1.2 µM -9% | [10]; at 3.7 µM -6% | [10]; at 11.0 µM 30%
active: [11]; at 33.0 µM 89% | [11]; at 100.0 µM 98% | [12]; at 33.0 µM 98% | [12]; at 100.0 µM 98% | [13]; at 33.0 µM 97% | [13]; at 100.0 µM 98% | [14]; [17] 98% | [14]; at 50.0 µM 90.3% | [14]; at 100.0 µM 97% | [1]; [17] 98% | [1]; at 50.0 µM 93.2% | [1]; at 100.0 µM 99% | [2]; at 33.0 µM 99% | [2]; at 100.0 µM 98% | [3]; [17] 98% | [3]; at 50.0 µM 90% | [4]; at 33.0 µM 80% | [4]; at 100.0 µM 97% | [5]; [17] 97% | [5]; at 50.0 µM 90.5% | [6]; at 33.0 µM 98% | [6]; [17] 97% | [6]; at 50.0 µM 90.8% | [6]; at 100.0 µM 98% | [7]; at 33.0 µM 99% | [7]; at 100.0 µM 99% | [8]; at 33.0 µM 99% | [8]; at 100.0 µM 98% | [9]; at 33.0 µM 99% | [9]; at 100.0 µM 97% | [15]; [17] 97% | [15]; at 50.0 µM 90.6% | [10]; at 33.0 µM 98% | [10]; at 100.0 µM 98%

O=C(O)CNc1ccc(Cl)c(Cl)c1
inactive: [11]; at 1.2 µM -2% | [11]; at 3.7 µM 0% | [11]; at 11.0 µM 14% | [12]; at 1.2 µM -2% | [12]; at 3.7 µM 1% | [12]; at 11.0 µM 6% | [12]; at 33.0 µM 22% | [12]; at 100.0 µM 43% | [13]; at 1.2 µM -2% | [13]; at 3.7 µM -4% | [13]; at 11.0 µM -6% | [13]; at 33.0 µM 32% | [14]; at 1.2 µM -2% | [14]; at 3.7 µM 6% | [14]; [16] -7% | [14]; at 11.0 µM 13% | [14]; [17] 18% | [1]; at 1.2 µM -10% | [1]; at 3.7 µM -1% | [1]; [16] -7% | [1]; at 11.0 µM -8% | [1]; at 33.0 µM 38% | [1]; [17] 30% | [1]; at 50.0 µM 57.2% | [2]; at 1.2 µM -6% | [2]; at 3.7 µM -7% | [2]; at 11.0 µM -7% | [2]; at 33.0 µM 48% | [3]; [16] -6% | [3]; [17] 22% | [3]; at 50.0 µM 38.4% | [4]; at 1.2 µM -4% | [4]; at 3.7 µM -1% | [4]; at 11.0 µM 0% | [4]; at 33.0 µM 58% | [5]; [16] 10% | [5]; [17] 1% | [6]; at 1.2 µM -9% | [6]; at 3.7 µM -12% | [6]; [16] -8% | [6]; at 11.0 µM 5% | [6]; at 33.0 µM 67% | [6]; [17] 17% | [7]; at 1.2 µM -5% | [7]; at 3.7 µM -5% | [7]; at 11.0 µM -6% | [8]; at 1.2 µM -2% | [8]; at 3.7 µM 1% | [8]; at 11.0 µM 2% | [9]; at 1.2 µM -3% | [9]; at 3.7 µM -5% | [9]; at 11.0 µM 4% | [15]; [16] -16% | [10]; at 1.2 µM -2% | [10]; at 3.7 µM -4% | [10]; at 11.0 µM 2%
active: [11]; at 33.0 µM 77% | [11]; at 100.0 µM 98% | [13]; at 100.0 µM 99% | [14]; at 33.0 µM 75% | [14]; at 50.0 µM 78.2% | [14]; at 100.0 µM 98% | [1]; at 100.0 µM 99% | [2]; at 100.0 µM 98% | [4]; at 100.0 µM 98% | [5]; at 50.0 µM 84.2% | [6]; at 50.0 µM 87.3% | [6]; at 100.0 µM 98% | [7]; at 33.0 µM 78% | [7]; at 100.0 µM 99% | [8]; at 33.0 µM 71% | [8]; at 100.0 µM 99% | [9]; at 33.0 µM 74% | [9]; at 100.0 µM 98% | [15]; [17] 76% | [15]; at 50.0 µM 89.2% | [10]; at 33.0 µM 76% | [10]; at 100.0 µM 98%
